Unmarked numbers belong to inactive results. Inconclusive results are not listed. Where a call stands in place of a potency, no number is given. Calls of active or inactive are those of the source. Calls follow the shape of the dose curve; as a rule, active = well fitted curve in the direction sought with a large enough effect; inconclusive = small, poorly fitted or top-dose-only effect, or another doubt; inactive = no such curve, though single readings can be large; an effect the other way counts as inactive or inconclusive. Where a SMILES comes first, the peptide text is derived from it. Bridges are numbered along the chain shown (N, C = ends).

This is an account of results in PubChem BioAssay (NCATS).

Experiment [1] addresses Glutathione peroxidase 1 (Homo sapiens) (UniProt P07203). The experiment in a line: Primary qHTS Assay for Inhibitors of Recombinant Selenoprotein Glutathione Peroxidase 1 (GPX1) (AID 1845191). Also: nearly all actives have a fitted effect of over 65% in size. Also: potency is read from the fitted curve at half-maximal effect. The gist of the method:
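GPX1 10 nM, GR 100 nM, GSH 1 mM, NADPH 0.5 mM, CHP 0.5 mM (final). 30-min cpd preincubation, RT. Ex340/Em450 read t=0, t=15 min.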
Background: qHTS replaces the single test concentration by a dilution series.

The target in experiment [2] is Phospholipid hydroperoxide glutathione peroxidase GPX4 (Homo sapiens) (UniProt P36969). The experiment in a line: Primary qHTS Assay for Inhibitors of Recombinant Selenoprotein Glutathione Peroxidase 4 (GPX4) (AID 1845192). Also: nearly all actives have a fitted effect of over 65% in size. Also: potency is read from the fitted curve at half-maximal effect. In outline:
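qHTS, GR-coupled: GPX4 200 nM + cpd 30 min RT → GSH 1 mM, NADPH 0.5 mM, GR 100 nM → CHP 0.5 mM start; fluor 340/450 at t0 and t15 min; no-enzyme wells as control.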

Experiment [3] deals with Metallo-beta-lactamase type 2 (Klebsiella pneumoniae) (UniProt C7C422). As to the kind of experiment: qHTS to identify inhibitors of the New Delhi Metallo-beta-lactamase (NDM): assay validation screen against the NCATS LOPAC Collection (AID 1794843).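 Also: nitrocefin turnover by NDM-1 measured as 485 nm absorbance at plateau; series mostly up to about 38 µM.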 The gist of the method: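 NDM-1 at 2 nM final in 50 mM HEPES pH 7.0, 1 uM ZnSO4, 0.01% Tween20, preincubated with LOPAC compounds pinned in DMSO; 50 uM nitrocefin (stock) added. Hydrolysis read as absorbance at 485 nm in the plateau phase.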

Experiment [4] can be described thus: Viability counterscreen for agonist of constitutive androstane receptor (CAR) against the NCATS DSHEA and TCM libraries (AID 1794838).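 Also: cells exposed to compound for 24 h.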 The gist of the method: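 Cell viability, from CellTiter-Fluor fluorescence (405/540 nm), was scored after a 24 h, 37C exposure of HepG2 cells carrying CYP2B6 reporter and hCAR to test substances in presence of 0.75 uM PK11195.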
(The purpose of a counterscreen is to sort out artefacts and off-target activity.)

The nature of experiment [5]: HepG2 viability counterscreen (readout 2: ATP content) against the NCATS DSHEA and TCM libraries (AID 1794840).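 Also: HepG2 cells exposed to substances for about 24 h.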 In outline:
(§1)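 Readout 1: cellular protease activity, GF-AFC substrate (25 uM final, 30 min, fluorescence 380/510 nm). Readout 2: ATP content by CellTiter-Glo luminescence after 30 min at RT. Both follow ~24 h exposure of HepG2 cells (1,000/well) to substances.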

Experiment [6] is described as follows: HepG2 viability counterscreen (readout 1: protease activity) against the NCATS DSHEA and TCM libraries (AID 1794841).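 Also: cells exposed to compounds for about 24 h before the protease read.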 The gist of the method: as §1
For experiment [7], the target named is Luciferin 4-monooxygenase (Photinus pyralis) (UniProt P08659). As to the kind of experiment: Primary firefly luciferase (FLuc) qHTS assay for identification of artifact compounds. (AID 1845220). Also: nearly all actives have a fitted effect of over 60% in size. In outline:
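Reaction readout was CCD-imaged luminescence, taken 5 min after adding 10 nM purified firefly enzyme to compound-treated wells holding 10 uM luciferin and ATP in pH 7.6 buffer.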

In experiment [8] the test system is Nanoluciferase (engineered Oplophorus gracilirostris luciferase). As to the kind of experiment: Primary Nanoluciferase (NLuc) qHTS assay for identification of artifact compounds. (AID 1845222).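 Also: NLuc secreted into diluted conditioned medium of S16 cells; series mostly up to about 54 µM.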 In outline: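 Concentration-response data were obtained by luminescence after 5 min with Nano-Glo substrate at 1:100. The enzyme was diluted S16 NLuc-expressing cell medium, preincubated with compound for 15 min at RT. Curves were fitted with a 4-parameter Hill model.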

The target in experiment [9] is Nuclear receptor subfamily 1 group I member 3 (Homo sapiens) (UniProt Q14994). The experiment in a line: Primary qHTS for agonist of constitutive androstane receptor (CAR) against the NCATS DSHEA and TCM libraries (AID 1794839).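 Also: HepG2 cells expressing human CAR with a CYP2B6 reporter plus PK11195 antagonist; luciferase reporter luminescence read with ONE-Glo.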 In outline: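 Agonist mode in presence of hCAR antagonist PK11195 (0.75 µM final): test substances, 24 h, 37 °C, on HepG2-CYP2B6-hCAR cells. Same-well readouts: fluorescence viability, then ONE-Glo luminescence; CITCO as reference agonist.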

A short description of experiment [10]: Primary fluorescence-based thiol-reactive (MSTI) qHTS assay for identification of artifact compounds. (AID 1845221).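 Also: series mostly up to about 54 µM; thiol-reactive compounds lower the probe fluorescence signal; nearly all actives have a fitted effect of over 65% in size.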 The gist of the method: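 MSTI probe at 4 uM final in 2% DMSO/PBS pH 7.4; compounds, 1 h at room temperature in dark. Fluorescence Ex/Em 525/598 nm, normalised to Acetyl-MSTI and MSTI, fitted to 4-parameter Hill.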

Sequence of Phospholipid hydroperoxide glutathione peroxidase GPX4 (Homo sapiens) (P36969 whole entry, looked up): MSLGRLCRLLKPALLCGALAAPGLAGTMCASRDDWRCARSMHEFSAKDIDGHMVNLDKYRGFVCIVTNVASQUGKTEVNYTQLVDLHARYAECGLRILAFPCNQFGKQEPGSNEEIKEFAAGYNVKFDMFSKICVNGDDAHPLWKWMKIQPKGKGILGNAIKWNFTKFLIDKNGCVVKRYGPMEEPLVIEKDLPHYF
Sequence of Glutathione peroxidase 1 (Homo sapiens) (P07203 whole entry, looked up): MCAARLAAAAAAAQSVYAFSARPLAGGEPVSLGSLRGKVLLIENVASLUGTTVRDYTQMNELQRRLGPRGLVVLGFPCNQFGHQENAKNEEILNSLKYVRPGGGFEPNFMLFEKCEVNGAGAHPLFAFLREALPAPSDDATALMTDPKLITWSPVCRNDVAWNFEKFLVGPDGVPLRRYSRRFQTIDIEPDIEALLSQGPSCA
Sequence of Nuclear receptor subfamily 1 group I member 3 (Homo sapiens) (Q14994 whole entry, looked up): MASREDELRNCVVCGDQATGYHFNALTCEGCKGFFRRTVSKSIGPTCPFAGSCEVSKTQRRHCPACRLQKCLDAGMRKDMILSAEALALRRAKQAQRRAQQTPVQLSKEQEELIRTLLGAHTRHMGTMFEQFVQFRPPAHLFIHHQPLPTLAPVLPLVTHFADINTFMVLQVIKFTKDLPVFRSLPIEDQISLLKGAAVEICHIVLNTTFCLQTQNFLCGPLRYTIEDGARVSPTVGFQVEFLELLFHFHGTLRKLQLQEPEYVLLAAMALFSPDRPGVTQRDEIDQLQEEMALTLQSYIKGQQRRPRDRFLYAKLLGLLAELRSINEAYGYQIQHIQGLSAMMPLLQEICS
Sequence of Metallo-beta-lactamase type 2 (Klebsiella pneumoniae) (C7C422 whole entry, looked up): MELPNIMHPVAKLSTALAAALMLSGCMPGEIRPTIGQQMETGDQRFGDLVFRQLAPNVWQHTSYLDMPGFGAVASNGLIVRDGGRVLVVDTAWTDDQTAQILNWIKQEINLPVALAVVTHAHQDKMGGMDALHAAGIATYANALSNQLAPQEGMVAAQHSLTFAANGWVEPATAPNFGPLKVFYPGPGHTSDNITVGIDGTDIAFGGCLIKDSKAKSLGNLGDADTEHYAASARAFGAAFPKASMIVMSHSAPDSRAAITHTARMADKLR

Consider `CC#CCC(C)[C@H](O)/C=C/[C@@H]1[C@H]2c3cccc(CCCC(=O)O)c3O[C@H]2C[C@H]1O` (some centres undefined), for which the Potency entry in experiment [1] and in [2] was “inactive” in each case.

Take `CN1C(=O)c2sccc2N(C)c2nc(Nc3ccc(S(N)(=O)=O)cc3)ncc21`: the Potency entry in [1] is “inactive”.

Turning to `O=[N+]([O-])c1ccc(Oc2ccc(N=C=S)cc2)cc1`, in experiment [1], the Potency entry is “inactive”.

As to `O=C1C(c2[nH]c3ccc(S(=O)(=O)O)cc3c2O)=Nc2ccc(S(=O)(=O)O)cc21`, the Potency result in experiment [1] and in [2] was “inactive” each time.

Turning to `Cc1cc(Nc2ccccc2C(=O)O)ccc1Cl`, in experiment [1], the Potency entry was “inactive”.

On to `OC(CN1CCCCC1)c1cc(-c2ccccc2)on1` (centres undefined), for which the Potency result in [1] and in [2] was “inactive” throughout.

On to `CC(C)(C)NC(=O)[C@H]1CC[C@H]2[C@@H]3CC=C4C=C(C(=O)O)CC[C@]4(C)[C@H]3CC[C@]12C`, for which the Potency result in [1] and in experiment [2] was “inactive” in each case.

In the case of `NCCCC(=O)O`, the compound was classed as inactive in [3]. For the same compound, the Potency entry in experiment [1] and in experiment [2] was “inactive” each time.

Turning to `NCCCC[C@H](NC(=O)[C@@H]1CCCN1C(=O)[C@@H]1CSSC[C@H](NC(=O)CNC(=O)CNC(=O)CN)C(=O)N[C@@H](Cc2ccc(O)cc2)C(=O)N[C@@H](Cc2ccccc2)C(=O)N[C@@H](CCC(N)=O)C(=O)N[C@@H](CC(N)=O)C(=O)N1)C(=O)NCC(N)=O` (H-GGGCYFQNCPKG-NH2; disulfide 4-9), the Potency result in experiment [1] and in [2] was “inactive” each time.

Turning to `O=P(O)(O)OC(CO)CO`, the Potency result in experiment [1] is “inactive”.

As for `CC(=O)C1=C(O)C=C2Oc3c(C(C)=O)c(O)c(C)c(O)c3[C@]2(C)C1=O`, the compound was called inactive in experiment [4], in experiment [5] and in experiment [6]. The Potency entry in [1], in experiment [2], in [7] and in [8] was “inactive” throughout.

With `C=CCNC1=C2C[C@@H](C)C[C@H](OC)[C@H](O)[C@@H](C)/C=C(\C)[C@H](OC(N)=O)[C@@H](OC)/C=C\C=C(/C)C(=O)NC(=CC1=O)C2=O`, the Potency entry in [1] was “inactive”.

As to `COc1ccc(CCNCC(O)COc2cccc(C)c2)cc1OC` (centres undefined), in experiment [1], the Potency entry is “inactive”.

In the case of `COc1ccc(C(=O)Nc2ccccc2CCC2CCCCN2C)cc1` (centres undefined), the Potency entry in [1] and in experiment [2] was “inactive” each time.

On to `Cc1ccc(/C(=C\CN2CCCC2)c2cccc(/C=C/C(=O)O)n2)cc1`, for which the Potency result in experiment [1] is “inactive”.

Regarding `NCCCC[C@H](NC(=O)[C@@H]1CCCN1C(=O)[C@@H]1CSSC[C@H](N)C(=O)N[C@@H](Cc2ccccc2)C(=O)N[C@@H](Cc2ccccc2)C(=O)N[C@@H](CCC(N)=O)C(=O)N[C@@H](CC(N)=O)C(=O)N1)C(=O)NCC(N)=O`, in [1], the Potency entry is “inactive”.

As for `CN[C@H]1CC[C@@H](c2ccc(Cl)c(Cl)c2)c2ccccc21`, the outcome in experiment [3] was inactive. The Potency result in experiment [1] was “inactive”.

In the case of `Nc1c(CC(=O)O)cccc1C(=O)c1ccccc1`, the Potency entry in experiment [1] is “inactive”.

Regarding `CCCC(=O)O[C@]1(C(=O)COC(=O)CC)[C@@H](C)C[C@H]2[C@@H]3CCC4=CC(=O)C=C[C@]4(C)[C@@]3(F)[C@@H](O)C[C@@]21C`, the Potency result in experiment [1] is “inactive”.

On to `O=C(Cn1c(=O)sc2ccc(Cl)cc21)N1CCN(CCO)CC1`, for which the Potency entry in experiment [1] and in experiment [2] was “inactive” each time.

Consider `C[N+](C)(CCCCCC[N+](C)(C)C1c2ccccc2-c2ccccc21)C1c2ccccc2-c2ccccc21`, for which the Potency result in experiment [1] and in experiment [2] was “inactive” each time.

Consider `CCCCCCCC(=O)CC[C@@H]1[C@@H](C/C=C\CCCC(=O)OC(C)C)[C@@H](O)C[C@H]1O`, for which the Potency result in experiment [1] and in experiment [2] was “inactive” in each case.

As for `CCC(C)(C)OC(=O)N[C@@H](Cc1c[nH]c2ccccc12)C(=O)N[C@@H](CCSC)C(=O)N[C@@H](CC(=O)O)C(=O)N[C@@H](Cc1ccccc1)C(N)=O`, the Potency result in [1] was “inactive”.

Take `CC1=C(C(=O)OCCN(Cc2ccccc2)c2ccccc2)C(c2cccc([N+](=O)[O-])c2)C(P2(=O)OCC(C)(C)CO2)=C(C)N1` (centres undefined): in experiment [1], the Potency result is “inactive”.

Regarding `CC1(C)S[C@@H]2[C@H](NC(=O)[C@H](N)c3ccccc3)C(=O)N2[C@H]1C(=O)OCOC(=O)[C@@H]1N2C(=O)C[C@H]2S(=O)(=O)C1(C)C`, the Potency entry in experiment [1] was “inactive”.

With `O=C(O)CC(O)(CC(=O)O)C(=O)O`, the compound was classed as inactive in experiment [4], in experiment [9], in [5] and in experiment [6]. Besides, in experiment [1], the Potency entry was “inactive”.

Take `CCCCCCCCCC(=O)O`: the compound was called inactive in [5] and in experiment [6]. The Potency entry in [1] and in [2] was “inactive” throughout.

In the case of `CC(CN1c2ccccc2Sc2ccc(S(=O)(=O)N(C)C)cc21)N(C)C` (centres undefined), the Potency entry in [1] is “inactive”.

Turning to `Cn1nnnc1SCC1=C(C(=O)O)N2C(=O)[C@@H](NC(=O)[C@H](OC=O)c3ccccc3)[C@H]2SC1`, in [1], the Potency is 9.04 µM (active).

As to `C[C@@H]1CN(CC(=O)N2CC(C)(C)c3ncc(Cc4ccc(F)cc4)cc32)[C@@H](CN2CCOC[C@H]2C)CN1`, the Potency result in experiment [1] and in [2] was “inactive” each time.

On to `N#Cc1ccnc(Nc2cc(C3CCN(C4COC4)CC3)cc(N3CCC(F)(F)C3)n2)c1`, for which the Potency entry in experiment [1] was “inactive”.

For the compound `O=C(OCCO)c1ccccc1O`, the Potency entry in experiment [1] and in experiment [2] was “inactive” in each case.

With `CCCOc1ccc2nc(NC(=O)OC)sc2c1`, the Potency entry in experiment [1] and in experiment [2] was “inactive” each time.

As to `CC1(S(=O)(=O)O)CC(=O)c2ccccc2C1=O` (centres undefined), the figures for the Potency in experiment [1] and in experiment [2] were 2.02 µM (active) and 0.891 µM (active), respectively.

Take `COc1cc2[nH]c(C)c(CCN3CCN(c4ccccc4)CC3)c2cc1OC`: the Potency result in experiment [1] was “inactive”.

Consider `Cc1cc(-n2c(=O)[nH]c(=O)n(C)c2=O)ccc1Oc1ccc(S(=O)(=O)C(F)(F)F)cc1`, for which, in experiment [1], the Potency entry is “inactive”.

As for `C=C1[C@H]2CC[C@H](C(=O)O)[C@@]23CC[C@H](C3)C1(C)C`, the outcome in [4], in [9], in experiment [5] and in experiment [6] was inactive. For the same compound, the Potency entry in [1], in experiment [2], in experiment [7], in experiment [10] and in [8] was “inactive” in each case.
